# From PubChem
# PLK1 PBD block: PLK1 (human) polo-box domain binding inhibition | P53350 | Plk1 PBD binding of FITC phosphopeptide, fluorescence polarization | Potency, µM, without a hit: max response, negative = inhibition, hits mostly inhibitors | actives 2.8% (n = 360,000) | AID 720504; further: potency means the concentration at half of the fitted maximal effect; series mostly up to about 57 µM; nearly all actives have a fitted effect of over 65% in size
# Target sequence (P53350 whole entry, looked up, the tested form may be a part): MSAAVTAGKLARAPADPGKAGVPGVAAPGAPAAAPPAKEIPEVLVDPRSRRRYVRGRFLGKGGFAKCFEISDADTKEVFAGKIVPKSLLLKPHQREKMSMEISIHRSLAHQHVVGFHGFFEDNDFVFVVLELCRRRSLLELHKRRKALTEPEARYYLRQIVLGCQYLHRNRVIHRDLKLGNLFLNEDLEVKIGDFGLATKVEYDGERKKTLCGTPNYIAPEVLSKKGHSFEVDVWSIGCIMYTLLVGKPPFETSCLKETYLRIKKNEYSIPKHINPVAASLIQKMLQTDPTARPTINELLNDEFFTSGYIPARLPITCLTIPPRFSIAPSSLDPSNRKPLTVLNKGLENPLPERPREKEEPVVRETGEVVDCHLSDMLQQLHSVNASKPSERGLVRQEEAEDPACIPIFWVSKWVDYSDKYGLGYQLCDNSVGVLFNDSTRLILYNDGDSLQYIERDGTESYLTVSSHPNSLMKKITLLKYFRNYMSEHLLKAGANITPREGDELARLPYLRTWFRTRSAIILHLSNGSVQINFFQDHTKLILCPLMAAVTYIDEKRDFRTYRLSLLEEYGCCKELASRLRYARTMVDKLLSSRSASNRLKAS
# Sfp inh: inhibitors of Bacillus subtilis Sfp phosphopantetheinyl transferase. Q9F4F7. Biochemical Sfp PPTase activity, qHTS. Potency, µM, inactives show largest response in the series, negative = inhibition, hits mostly inhibitors. actives 3.5% (n = 310,000). AID 1490;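 further: the enzyme is Sfp with the accession as filed and its product quenches rhodamine fluorescence; potency means the concentration at half of the fitted maximal effect; 0% = enzyme reaction without inhibitor and -100% = no enzyme wells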
#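 Compounds were incubated with enzyme (final 15 nM) for 15 min at room temperature before substrate addition started the reaction. Fluorescence at 525 nm excitation, 598 nm emission was recorded immediately and after 30 minutes.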
# VDR inhibitor: blocks the human vitamin D receptor; P11473; VDR-SRC2-3 peptide fluorescence polarization, 2 h; Potency, µM, for inactives: max response, negative = inhibition, most hits filed as inhibitors; actives 0.93% (n = 400,000); further: potency means the concentration at half of the fitted maximal effect
#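 FP read-out; VDR + SRC2-3 coactivator peptide; 23 nl compound by pintool; 2 h RT incubation; reagents held at 4 deg C, protected from light.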
# Mm-Cpn inhibitor: blocks the Methanococcus maripaludis chaperonin Mm-Cpn | Potency, µM (doses to about 76.9 µM), for the others: top-dose activity, negative = inhibition, actives largely listed as inhibitors | purified Mm-Cpn ATPase, ADP Transcreener TR-FRET | actives 0.031% (n = 330,000); further: potency means the concentration at half of the fitted maximal effect; nearly all actives have a fitted effect of over 80% in size
#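 ATPase turnover read by TR-FRET ADP competition (Eu cryptate antibody/ADP-d2, 665/590 nm): 10uM ATP final, 25nM Mm-CPN final, 30 min 37degC after 10-min compound preincubation, pH 7.4 Tris/KCl/MgCl2/DTT buffer.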
# G9a inh: G9a (human) methyltransferase inhibition; actives 8.8% (n = 350,000); G9a H3K9 monomethylation, AlphaScreen, 2 h; Potency, µM (highest dose often 102 µM), for inactives: top-dose activity, negative = inhibition, actives largely listed as inhibitors; AID 504332; Q96KQ7; further: potency means the concentration at half of the fitted maximal effect; nearly all actives have a fitted effect of over 75% in size
#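 AlphaScreen read-out: biotin-H3K9 peptide (500 nM) methylation by 20 nM enzyme with 20 uM SAM, 2 h at room temperature after 15 min compound preincubation; anti-monomethyl H3K9 antibody plus donor/acceptor beads, 10 min dark.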
# CCT chaperon mod: cytosolic chaperonin activity modulation; purified chaperonin ATPase assay, HTRF ADP detection, 30 min; activity change, % (concentration not given with the values), hits read low; AID 651819; actives 0.3% (n = 360,000); in the data active means activity change below about -30%
#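 TRiC (40 or 20 nM final, by batch activity) in 30 mM Tris pH 7.4, 100 mM KCl, 5 mM MgCl2, 1 mM DTT was treated with compound at 76 uM single dose, then 10 uM ATP, 30 min at 37 °C. ADP was read by HTRF Transcreener.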
# * marks the source's active call; other numbers are inactive results; u = inconclusive; x = no result given; [ ] = remark or other dose. Only some compounds are listed: those with a hit (about 10% of all), similar ones and a draw of the others. Unless noted, the call rests on the fitted dose curve; in most records, active means well fitted curve in the direction sought with a large enough effect; inconclusive means small, poorly fitted or top-dose-only effect, or another doubt; inactive means no such curve, though single readings can be large; an effect the other way counts as inactive or inconclusive. Unless noted, on the % scale 0 is the no-effect control and ±100 the full control effect.
SMILES,PLK1 PBD block,Sfp inh,VDR inhibitor,Mm-Cpn inhibitor,G9a inh,CCT chaperon mod
COc1ccc(C(=O)N/N=C/c2sc3ccccc3c2O)cc1,58%,4%,-20%,-6%,50µM*,-1
Cc1nnnn1/C(=C\c1ccccc1)C(=O)OCC(=O)Nc1cccc(S(=O)(=O)N(C)C)c1,-22%,x,45µM*,0%,10%[0.501 µM],-2
COc1ccccc1CNC(=O)CSC1=Nc2ccccc2N=C(c2ccc(F)cc2)C1,x,x,-5%,x,6%[59 µM],x
Cc1cccc(NC(=S)N/N=C/C(C)c2ccccc2)c1C (configuration not stated),u,79µM*,12%,-3%,u,0
CC(=O)Nc1nc(CC(C)C)cc(-c2ccco2)c1C#N,1%,4%,0%,x,16µM*,-2
Cc1nc2c(-c3ccc(F)cc3)c(C)[nH]n2c(=O)c1Cl,-17%,14%,17%,-1%,50µM*,-2
COC(=O)N1CCC2(CC1)CN(c1cccc(-c3ccccc3)c1)C2,x,79µM*,-13%,x,2%[12.7 µM],x
COc1cccc(N=C(N)N=C(N)N)c1,-1%,22%,-10%,-2%,3%,0
COc1ccccc1CNS(=O)(=O)N(C)C,21µM*,8%,7%,1%,10%[59 µM],-3
Cc1ccc(Cl)cc1N1CCN(c2nc3ccc(C(=O)c4ccccc4)cc3n3cnnc23)CC1,x,x,-6%,x,-25%[59 µM],x
CC(=O)N1CCN(C(=O)c2ccc(NS(=O)(=O)c3ccc4[nH]c(=O)[nH]c4c3)cc2)CC1,-1%,x,5%,-3%,5%,-3
O=C1CC(c2nc(-c3cccc(Cl)c3)no2)CN1c1ccc2c(c1)OCCO2 (configuration not stated),x,x,-1%,x,-1%[59 µM],x
COc1ccc(NC(=O)COC(C)=O)cc1Cl,27µM*,4%,-6%,0%,-44%[59 µM],-1
COc1ccc(-n2nnnc2S(=O)(=O)CC(=O)N2CCCCC2)cc1,12µM*,-13%,u,-1%,u,2
COc1ccc(N2CCN(C(CNC(=O)C(=O)NCCc3ccccc3)c3cccnc3)CC2)cc1 (configuration not stated),x,x,2%,x,-6%[59 µM],x
COC(=O)CSc1nc2ccc(N)cc2s1,-17%,-24%,12%,-7%,18µM*,-6
O=C(O)COc1ccc(/C=N/NC(=O)C2CCCN2S(=O)(=O)c2ccc(Cl)cc2)cc1 (configuration not stated),-6%,6%,-6%,0%,45µM*,-3
Cc1cccc(NC(=O)CSc2nc(C3CCCC3)nc3c2c(=O)n(C)c(=O)n3C)c1C,x,x,-2%,x,21%[59 µM],x
CCNC(=S)NNc1nc(N2CCOCC2)nc(N2CCOCC2)n1,-9%,14µM*,-26%,0%,u,-2
COc1ccc(NC(=O)c2cc(C3CC3)nc3c2c(C)nn3-c2ccccc2)c(OC)c1,x,x,5%,x,0%[59 µM],x
Cc1cc([N+](=O)[O-])cc2c1NC(c1ccccn1)C1CC=CC21 (configuration not stated),u,16%,-19%,-2%,-1%,-1
CN1CC(=O)NC1=NC(=O)c1ccc(Cl)c(S(=O)(=O)N2CCCCCC2)c1,-7%,-9%,-1%,1%,-21%[59 µM],-8
CCOC(=O)c1c(C)n(-c2ccc(OC)cc2)c2ccc(OC(=O)COc3ccccc3)cc12,x,x,-12%,x,25%[59 µM],x
O=Cc1cc([N+](=O)[O-])ccc1N1CCN(Cc2ccc3c(c2)OCO3)CC1,-14%,9%,-1%,-3%,45µM*,-2
COC(=O)Cn1c(=O)c(C)nc2ccccc21,30µM*,10%,-18%,-1%,23%,-1
COC(=O)c1cc2sccc2n1CC(=O)Nc1ccc(OC)c(OC)c1,x,x,1%,x,-25%[59 µM],x
Cc1nnc(SCc2ccc(F)cc2)s1,-2%,10%,18%,2%,-1%[12.7 µM],-2
COC(=O)Cc1sc(-c2ccccn2)nc1-c1ccccc1,4.7µM*,22µM*,25µM*,-4%,2.2µM*,-2
COc1ccc(NC(=O)c2ccc3[nH]c(C)cc(=O)c3c2)cc1,x,x,3%,x,-33%[59 µM],x
